Measured values as given in the supplement of paper PMC3334620.
Whole data set: some 33,000 sequences, median “E-score (-0.5 to 0.5)” near -0.054, cut for the highest 2% near 0.39. Shown is part of a subset that was picked to be rich in the highest values.

These sequences were tested against Ylr278c (UniProt Q05854) (assay: PBM E-score (8-mer binding enrichment) (E-score (-0.5 to 0.5)); higher = stronger / more preferred TF binding). Settings: protein concentration: 200 nM; construct: GST-DNA-binding domain.
Chain of UniProt Q05854 (Q05854 whole entry, the tested form may be a part): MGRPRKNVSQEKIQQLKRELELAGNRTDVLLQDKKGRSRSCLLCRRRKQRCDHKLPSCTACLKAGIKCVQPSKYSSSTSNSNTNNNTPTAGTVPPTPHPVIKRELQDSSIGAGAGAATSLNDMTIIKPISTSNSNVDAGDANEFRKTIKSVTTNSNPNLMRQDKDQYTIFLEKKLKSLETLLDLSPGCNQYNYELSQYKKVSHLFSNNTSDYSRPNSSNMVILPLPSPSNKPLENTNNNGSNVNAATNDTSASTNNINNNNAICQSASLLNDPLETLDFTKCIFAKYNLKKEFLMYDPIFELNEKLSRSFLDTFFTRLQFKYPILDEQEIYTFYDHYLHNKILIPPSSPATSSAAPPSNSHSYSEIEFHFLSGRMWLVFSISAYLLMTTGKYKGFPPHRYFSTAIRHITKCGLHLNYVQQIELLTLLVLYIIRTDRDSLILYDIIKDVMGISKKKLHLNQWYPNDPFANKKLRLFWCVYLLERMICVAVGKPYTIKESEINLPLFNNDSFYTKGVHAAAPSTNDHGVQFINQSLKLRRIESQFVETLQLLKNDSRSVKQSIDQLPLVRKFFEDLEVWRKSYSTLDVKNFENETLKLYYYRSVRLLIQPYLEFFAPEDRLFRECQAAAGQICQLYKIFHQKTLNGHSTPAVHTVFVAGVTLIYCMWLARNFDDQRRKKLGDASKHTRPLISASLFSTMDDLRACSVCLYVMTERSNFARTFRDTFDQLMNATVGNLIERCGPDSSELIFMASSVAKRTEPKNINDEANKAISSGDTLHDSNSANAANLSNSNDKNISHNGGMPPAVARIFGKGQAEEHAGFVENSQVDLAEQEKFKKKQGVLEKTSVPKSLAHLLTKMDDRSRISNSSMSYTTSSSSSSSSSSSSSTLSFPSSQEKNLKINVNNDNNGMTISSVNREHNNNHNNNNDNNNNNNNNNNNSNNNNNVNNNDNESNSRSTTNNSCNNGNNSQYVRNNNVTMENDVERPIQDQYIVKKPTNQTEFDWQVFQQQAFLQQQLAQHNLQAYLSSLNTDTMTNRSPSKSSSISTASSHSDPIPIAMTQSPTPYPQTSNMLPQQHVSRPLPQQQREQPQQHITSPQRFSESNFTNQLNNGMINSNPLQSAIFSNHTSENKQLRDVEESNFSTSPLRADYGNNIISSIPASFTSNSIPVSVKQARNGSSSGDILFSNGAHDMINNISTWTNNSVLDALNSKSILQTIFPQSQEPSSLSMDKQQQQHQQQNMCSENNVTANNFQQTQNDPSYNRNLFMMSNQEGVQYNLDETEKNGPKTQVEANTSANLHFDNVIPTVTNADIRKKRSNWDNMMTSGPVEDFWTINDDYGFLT
Protocol: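 Universal 'all 10-mer' protein binding microarrays (Agilent AMADID 015681) probed with GST-tagged S. cerevisiae TFs (full-length or DBD) made by in vitro transcription/translation (PURExpress), about 100-200 nM. Bound TF was detected with fluorescent anti-GST. Each ungapped 8-mer (which stands for itself and its reverse complement) is scored by the PBM enrichment score (E-score), a modified Wilcoxon-Mann-Whitney statistic from -0.5 to +0.5, computed with the Universal PBM Analysis Suite. Scale: above 0.35 generally sequence-specific binding.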

In order of rising “PBM E-score” value:
1. AGGAGAGC  -0.275
2. GCCCATAC  -0.275
3. CAGACTGG  -0.271
4. CTCCAGCA  -0.256
5. ACAACCGT  -0.251
6. ATTGGCAC  -0.247
7. TAACTTGA  -0.237
8. GCAGGATA  -0.221
9. AAGGAGAC  -0.214
10. AGGGAGAT  -0.207
11. GGGAGAGA  -0.201
12. GCTACCCA  -0.196
13. AAGGTCAA  -0.195
14. AGGCCCCT  -0.194
15. ACCTTGTC  -0.192
16. ACTGGACA  -0.189
17. ATGGCTAC  -0.185
18. CAGAGAGC  -0.184
19. CCTGTGGC  -0.166
20. ATGTTCCA  -0.162
21. CAGGAACA  -0.157
22. AAGACGTA  -0.154
23. CAGGAACG  -0.153
24. CAAGTATC  -0.152
25. CGAGTCAG  -0.151
26. AACTCAGT  -0.15
27. AAGGGAAT  -0.149
28. ATCCAGAT  -0.146
29. AGGAGAGA  -0.136
30. GTGGAGTA  -0.135
31. ACACCCCC  -0.133
32. AAACTCTG  -0.126
33. ACTCTAAT  -0.121
34. GGCTTGCA  -0.118
35. ATGGGTTG  -0.114
36. AATTCTCT  -0.113
37. AGGGGATG  -0.112
38. CGTATATA  -0.111
39. GCTATCAC  -0.108
40. AATACCTG  -0.107
41. ATGGAGAC  -0.103
42. ATTTGAGC  -0.102
43. AATCCACA  -0.0935
44. TAGGTAAA  -0.0912
45. GGGTAACC  -0.0903
46. CGTGAACG  -0.0842
47. ACTCTCCA  -0.0794
48. ACTGGTGC  -0.0757
49. AGTAGATG  -0.0703
50. GAGGAGAC  -0.0694
51. AAGTTCCT  -0.0671
52. AAATGCCC  -0.0631
53. ATTCTCTA  -0.0579
54. CGAACTCA  -0.0578
55. AATGCATT  -0.0548
56. AAGACAGC  -0.0488
57. CAACTCGC  -0.0405
58. TAAGAAAA  -0.0396
59. CCCAACAA  -0.0374
60. CCACTCCA  -0.0346
61. ATGCGCTC  -0.034
62. AACCGTGA  -0.0334
63. ATACTCCA  -0.0317
64. CAACAGAG  -0.0308
65. ACACTCCT  -0.0208
66. ATGTTCCC  -0.0151
67. AAATAGCC  -0.00231
68. AACTTCCT  0.00298
69. ACACTCCC  0.00682
70. GAATGCAA  0.00843
71. AAACGCCA  0.0115
72. CCGTTCCA  0.0158
73. CCCATAAG  0.0166
74. GACTGGGA  0.0171
75. AAGTTACT  0.0192
76. ATCCTCAG  0.0306
77. CGAACTCG  0.0307
78. ATGCAGCG  0.0411
79. GCGCGCTA  0.0544
80. CGTATCAG  0.0563
81. AACTTCCA  0.0686
82. GTGCCGTA  0.0749
83. CAGAAATA  0.0765
84. CCACTCCC  0.0826
85. CGCGCTTA  0.0847
86. AAGGAGAT  0.0883
87. CTTTTGCC  0.093
88. GGGGAGAC  0.0986
89. AGGATCCC  0.113
90. CTGAGGCC  0.115
91. GACGCACA  0.146
92. CGCTTCTC  0.168
93. ATGCACCG  0.178
94. ATTCGGGC  0.18
95. GAATTGCC  0.182
96. CACCGGTC  0.183
97. GGAACTCA  0.189
98. CGGGAACA  0.192
99. CACGGATA  0.196
100. AACCGGTC  0.198
101. ACGGAACC  0.213
102. CGGATCCA  0.221
103. AAGCGGCG  0.222
104. AGGATCCG  0.226
105. GGAGAGTA  0.243
106. ATACTCCC  0.243
107. GCGGAACC  0.254
108. TACGGACA  0.257
109. ACGGAACA  0.27
110. ACGGAACG  0.271
111. CCCGGACG  0.273
112. AGAACTCC  0.276
113. GGATTTTA  0.283
114. ATTCGGCC  0.284
115. ATTCGGCG  0.286
116. ACGTTCCG  0.289
117. ATCCGGTA  0.294
118. CACGGACA  0.317
119. CAACGCCG  0.318
120. AACGGACA  0.321
121. GGGATCCC  0.325
122. GACGGACA  0.328
123. CCTCTCCG  0.333
124. ATGCCGGG  0.336
125. GCGGAACA  0.344
126. ATCCGGTC  0.346
127. CAGTTCCG  0.348
128. CTGCCGGA  0.355
129. TGCGGACA  0.356
130. ATTCGGAA  0.36
131. CAATGCCG  0.365
132. GTCCGGTA  0.366
133. ACCGGACG  0.369
134. AAAGGCCG  0.37
135. ATGCCGGC  0.372
136. GCCGGACC  0.376
137. ACCGGACC  0.384
138. CGCCGGTC  0.388
139. CGGAGAGC  0.389
140. ACGGAGAC  0.39
141. CGAACTCC  0.39
142. ATTCGGAC  0.392
143. GGAACTCC  0.393
144. GACCGGTC  0.397
145. ACACTCCG  0.398
146. GCCGGATA  0.4
147. GCGGAGAC  0.4
148. ACCGGACA  0.401
149. CGGAGAGA  0.402
150. CGGATCCC  0.402
151. CCGGAACC  0.402
152. CCGTTCCG  0.402
153. CCCGGACA  0.405
154. ACTCTCCG  0.405
155. CCGGAACG  0.411
156. AAACGCCG  0.412
157. TCGGAACA  0.417
158. AAGTTCCG  0.42
159. ATTCGGAG  0.422
160. AAATGCCG  0.423
161. ATGTTCCG  0.429
162. AACTTCCG  0.433
163. CCACTCCG  0.437
164. CGGATCCG  0.438
165. GTGCCGGA  0.438
166. CCGGAACA  0.442
167. ACCGGACT  0.443
168. GCCGGACA  0.447
169. CTCCGGTC  0.455
170. TCCGGACA  0.456
171. ATGCCGGA  0.456
172. ACGGAGAT  0.465
173. CTCCGGTA  0.47
174. ATACTCCG  0.487
